Assay outcomes as filed in PubChem BioAssay.
SMN2 splice up: enhancers of SMN2 splice variant expression; HEK293 SMN2-luciferase splicing reporter, luminescence, 30-36 h; Potency, µM (titrated, usually from 46.1 µM), usual class: activators; 210,000 compounds, 2.8% hits; note: nearly all actives have a fitted effect of over 55% in size
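HEK293 cells carry an SMN2 minigene-luciferase reporter in which exon 7 inclusion puts luciferase in frame. Cells were seeded at 2000 cells/well, attached for 10-12 hours, then exposed to compounds for 30-36 hours at 37C before ONE-Glo luminescence.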
Rab9 prom act: activators of Rab9 promoter; Huh7 Rab9 promoter-luciferase reporter, luminescence, 24 h; Potency, µM (top dose mostly 9.22 µM), usual class: activators; 320,000 compounds, 2.8% hits; AID 485297; note: nearly all actives have a fitted effect of over 60% in size
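Luminescence from Amplite-detected luciferase (10 minutes, ambient) reports Rab9 promoter activation. Before that, stable Rab9-luciferase Huh7 cells (1500/well, reduced-serum OP-MEM I plus 10% FBS) were exposed to compound for 24 hours at 37C.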
NPC1 prom act: activators of NPC1 promoter; Huh7 NPC1 promoter luciferase reporter, 24 h; Potency, µM (titrated, usually from 9.22 µM), most hits filed as activators; 320,000 compounds, 2.4% hits; note: nearly all actives have a fitted effect of over 60% in size
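Readout is luciferase luminescence, reflecting NPC1 promoter activation in stably transfected Huh7 cells after 24 h compound exposure at 37 °C in reduced-serum medium with 10% FBS.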
ELG1 genotoxic: genotoxicity induction in ELG1-luciferase HEK293T cells; HEK293T ELG1-luciferase reporter, luminescence, 16 h; Potency, µM (series often up to 46 µM), most hits filed as activators; 330,000 compounds, 1.3% hits; AID 504466; note: nearly all actives have a fitted effect of over 60% in size
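Reporter readout depends on ELG1 protein level, which increases with genetic stress. After 16 hr compound exposure at 37 °C, luciferase activity was quantified using ONE-Glo.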
FLuc modulator: firefly luciferase modulation, counter-screen for miR-21 project | Potency, µM (series often up to 57.5 µM), usual class: inhibitors | purified FLuc, Km substrates, luminescence inhibition | 360,000 compounds, 6.9% hits; note: nearly all actives have a fitted effect of over 55% in size
Target sequence (P08659 whole entry, looked up): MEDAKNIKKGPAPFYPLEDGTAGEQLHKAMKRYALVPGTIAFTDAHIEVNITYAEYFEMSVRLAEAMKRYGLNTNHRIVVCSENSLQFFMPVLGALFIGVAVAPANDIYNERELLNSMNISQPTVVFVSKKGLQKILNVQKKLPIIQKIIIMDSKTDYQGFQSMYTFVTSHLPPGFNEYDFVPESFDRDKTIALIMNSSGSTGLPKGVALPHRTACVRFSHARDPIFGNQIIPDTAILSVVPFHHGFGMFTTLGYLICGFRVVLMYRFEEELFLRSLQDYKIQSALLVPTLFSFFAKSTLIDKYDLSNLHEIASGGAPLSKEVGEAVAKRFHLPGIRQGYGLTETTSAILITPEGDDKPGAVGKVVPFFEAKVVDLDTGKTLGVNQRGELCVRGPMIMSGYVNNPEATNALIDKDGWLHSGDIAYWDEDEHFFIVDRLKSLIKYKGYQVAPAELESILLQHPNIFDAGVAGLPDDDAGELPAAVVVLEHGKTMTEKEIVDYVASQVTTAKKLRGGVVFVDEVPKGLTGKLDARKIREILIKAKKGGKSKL
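Biochemical qHTS of compounds, final roughly 60 µM downward over six points, against 10 nM purified firefly luciferase using Km concentrations of substrates (10 uM D-luciferin, 10 uM ATP) in Tris acetate pH 7.5 buffer; luminescence output.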
Large screens that a line does not name were inactive. Sampled rows, rich in hits. Any-hit rate of the full collection: about 7.5%. Calls come from the whole dose curve; as a rule, active = well fitted curve in the direction sought with a large enough effect; inconclusive = small, poorly fitted or top-dose-only effect, or another doubt; inactive = no such curve, though single readings can be large; an effect the other way counts as inactive or inconclusive.

COc1ccc2nc(NC(=O)Nc3ccccc3)sc2c1	SMN2 splice up 0.89µM, Rab9 prom act 0.71µM, NPC1 prom act inconclusive, ELG1 genotoxic inconclusive, FLuc modulator 0.48µM
Cc1ccc(CN=c2c([N+](=O)[O-])nn(-c3ccc4c(c3)OCCO4)n2O)cc1	Rab9 prom act inconclusive, NPC1 prom act inconclusive, ELG1 genotoxic inconclusive, FLuc modulator 12µM (no result: SMN2 splice up)
CN(CC(=O)Nc1ccc(F)cc1)C(=O)c1ccc2ccccc2n1	none (no result: SMN2 splice up)
Clc1ccccc1CSc1nnc(-c2ccncc2)o1	SMN2 splice up 10µM, Rab9 prom act inconclusive, NPC1 prom act inconclusive, FLuc modulator 16.9µM
Cc1ccc(S(=O)(=O)N2CCCc3ccccc32)cc1C	FLuc modulator inconclusive (no result: SMN2 splice up)
COc1ccc(-c2cn[nH]c2N)cc1	none
CSCCC(NC(=O)c1ccc(Cl)cc1Cl)C(=O)NNC(=O)c1ccncc1 (configuration not stated)	FLuc modulator 15µM (no result: SMN2 splice up)
O=[N+]([O-])c1nn(-c2ccc3c(c2)OCCO3)n(O)c1=Nc1ccccc1	FLuc modulator 12µM
O=C(O)CN1C(=O)/C(=C2\SC(=S)N(C(Cc3ccccc3)C(=O)O)C2=O)c2ccccc21 (configuration not stated)	none (no result: SMN2 splice up)
CCOC(=O)N1CCN(C(=O)CS(=O)(=O)c2cn(Cc3ccc(Cl)cc3)c3ccccc23)CC1	none
CCOC(=O)/C(C#N)=C/c1cn(CCC(=O)O)nc1-c1ccccc1	none
CC1CCN(S(=O)(=O)c2ccc(-c3nnc(SCc4cccnc4)o3)cc2)CC1	none
O=C(CSc1ccccc1)Nc1ccccc1C(=O)O	FLuc modulator 21µM (no result: Rab9 prom act, NPC1 prom act, ELG1 genotoxic)
Oc1ccc(COCc2ccccc2)c2cccnc12	ELG1 genotoxic 8.2µM, FLuc modulator 19µM
Cc1ccc(C(=O)NCC(=O)OCC(=O)c2ccc(C)c([N+](=O)[O-])c2)cc1	none
Cc1ccc(S(=O)(=O)c2nc(-c3cccc(Cl)c3)oc2NCc2ccccc2)cc1	none (no result: Rab9 prom act, NPC1 prom act, ELG1 genotoxic)
COc1ccc(-c2csc(NC(=O)c3ccc(N4C(=O)CCC4=O)cc3)n2)cc1	none
COc1ccc(-c2nc3sc(CCNC(=O)c4cc(Cl)ccc4OC)c(C)n3n2)cc1	FLuc modulator 7.6µM (no result: SMN2 splice up, Rab9 prom act, NPC1 prom act, ELG1 genotoxic)
CCN(Cc1ccncc1)C(=O)c1cc(COc2ccc(OC)cc2Cl)on1	Rab9 prom act 2.8µM, NPC1 prom act 3.2µM, ELG1 genotoxic inconclusive, FLuc modulator 21µM (no result: SMN2 splice up)
COc1ccccc1CCNC(=O)C(=O)c1cn(CC(=O)N2CCCC2)c2ccccc12	FLuc modulator 11µM (no result: SMN2 splice up)
Cc1nc2ccccn2c1C(=O)N/N=C/c1ccccc1[N+](=O)[O-]	none
CCOc1cc(C(=O)Nc2cccnc2)cc(OCC)c1OCC	none (no result: SMN2 splice up)
CCOc1ccccc1NC(=O)CSc1nccn1-c1ccccc1	none
Cc1ccc(NCc2nc3ccccc3n2C)cc1	SMN2 splice up 2.2µM, Rab9 prom act 0.63µM, NPC1 prom act 1.1µM, ELG1 genotoxic 1.5µM, FLuc modulator 3.4µM
Clc1c(-c2ccccc2)nnn1-c1ccccc1	SMN2 splice up 10µM, Rab9 prom act 2.24µM, NPC1 prom act 2.24µM, ELG1 genotoxic 8.2µM, FLuc modulator 3.38µM
COc1ccc(-c2csc(NC(=O)CCN3C(=O)C4CC=CCC4C3=O)n2)cc1OC (configuration not stated)	FLuc modulator 17µM (no result: SMN2 splice up)
CCC(c1nnnn1CCOC)N1CCN(c2cccc(C(F)(F)F)c2)CC1 (configuration not stated)	none
CC(C)Cn1c(N2CCN(CC(=O)Nc3ccc(Cl)cc3)CC2)nc2ccccc21	none (no result: SMN2 splice up)
COc1ccc(CCNc2nc(-c3ccc(NC(C)=O)cc3)cs2)cc1OC	FLuc modulator inconclusive
COC1=CC(=O)CC(C)C12Oc1cc(OC)cc(OC)c1C2=O (configuration not stated)	none (no result: SMN2 splice up)
COc1ccccc1N1CCN(C2CC(=O)N(c3ccc(Cl)cc3)C2=O)CC1 (configuration not stated)	none (no result: SMN2 splice up)
COc1ccc(NC2=C(c3ccccc3)C(=O)c3ccccc32)cc1Cl	none (no result: Rab9 prom act, NPC1 prom act, ELG1 genotoxic)
Nc1nnc(SCc2ccccc2Cl)s1	FLuc modulator inconclusive (no result: Rab9 prom act, NPC1 prom act, ELG1 genotoxic)
CC1CCc2nc(NC(=O)c3ccc(N4C(=O)CCC4=O)cc3)sc2C1 (configuration not stated)	FLuc modulator 9.5µM (no result: SMN2 splice up)
CCS(=O)(=O)c1ccc2oc(Nc3cccc(OC)c3)nc2c1	Rab9 prom act inconclusive, FLuc modulator 16.9µM
COc1ccc(C(=O)O/N=C(\N)c2ccc(OC)c(OC)c2)cc1	Rab9 prom act inconclusive, ELG1 genotoxic inconclusive, FLuc modulator 7.6µM (no result: SMN2 splice up)
